# Hits are enriched below; roughly 27% of the tested compounds scored in any of these assays.
# PTK2B oligo ant: antagonists of human Pyk2 oligomerization. Q14289. Q293 cells, Pyk2 FERM NanoBiT luminescence; active compounds read low. z-score (the deposit names both 25 µM and 10 µM). 99,000 compounds, 0.83% hits. AID 1347419;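 active = Z-score of -3 or lower, scaled per plate to the spread of control and sample wells; inactive = z-score above -3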;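 also: negative z-score means lost luminescence so less FERM oligomerization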
# CYP2C19 inh: human CYP2C19 inhibition | P33261 | CYP2C19 Supersomes, luciferin-H EGE luminescence, 30 min | inhibition, % at 5 µM | 96,000 compounds, 21% hits;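 active = CYP2C19 inhibition above a set limit at 5 µM in the primary screen, cut at about 50% in these data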;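 also: plate controls were negative control wells for no effect and 2.5 mM tranylcypromine positive control for full effect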
# CYP2C9 inh: inhibitors of human CYP2C9; P11712; CYP2C9 Supersomes, luciferin-H conversion, luminescence; inhibition, % at 5 µM; 96,000 compounds, 20% hits;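 active = blocking of liver enzyme CYP2C9 beyond about 50% at 5 µM, limit read from the data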
# Target sequence (P11712 whole entry, looked up): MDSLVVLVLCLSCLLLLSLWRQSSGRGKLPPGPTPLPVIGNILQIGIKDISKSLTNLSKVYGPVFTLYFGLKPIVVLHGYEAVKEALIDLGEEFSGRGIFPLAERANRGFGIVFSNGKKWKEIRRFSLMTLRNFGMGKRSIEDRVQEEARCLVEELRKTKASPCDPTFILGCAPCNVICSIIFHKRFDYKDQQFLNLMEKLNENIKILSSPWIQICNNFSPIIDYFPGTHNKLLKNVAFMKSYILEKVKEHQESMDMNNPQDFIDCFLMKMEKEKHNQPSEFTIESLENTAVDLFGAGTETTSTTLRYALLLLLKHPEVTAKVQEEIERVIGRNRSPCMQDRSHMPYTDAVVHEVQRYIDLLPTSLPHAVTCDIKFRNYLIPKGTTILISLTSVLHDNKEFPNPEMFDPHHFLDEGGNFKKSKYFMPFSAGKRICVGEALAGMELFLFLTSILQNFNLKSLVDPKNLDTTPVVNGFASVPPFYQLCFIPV
# CYP2C19 act: cytochrome P450 2C19 (human) activation. P33261. recombinant CYP2C19, luciferin-H EGE luminescence; active compounds read high; 0 = fully inhibited enzyme, 1 = untreated enzyme. activation factor at 5 µM. 96,000 tested, under 10 active;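 active = activation factor of at least 2 at 5 µM in the primary screen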;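 also: 0 = wells with 2.5 mM tranylcypromine and 1 = vehicle-only wells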
# Cav32 inh: human Cav3.2 channel inhibition, primary screen. O95180. Cav3.2-expressing cells, Fluo-4 calcium fluorescence FDSS; active compounds read low. B-score at 10 µM. 100,000 compounds, 4% hits. AID 449739;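 active = single-dose well whose peak fluorescence ratio is a statistical outlier from its plate by either plate-standardised score or position-corrected B-score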
# CYP2C9 act: increases human cytochrome P450 2C9 activity; P11712; recombinant CYP2C9, luciferin-H conversion, luminescence; active compounds read high; factor 1 = untreated enzyme, 0 = blocked; activation factor at 5 µM; 96,000 compounds, 1.4% hits; AID 1024;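 active = activation factor of 2 or more for CYP2C9 at a 5 µM dose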;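 also: 0 = sulfaphenazole-blocked wells and 1 = vehicle-only wells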
# The depositor's hits bear a star; . = no result given.
SMILES,PTK2B oligo ant,CYP2C19 inh,CYP2C9 inh,CYP2C19 act,Cav32 inh,CYP2C9 act
Cc1cc(Cl)ccc1OCC(=O)NC1CCCC1,0.19,98*,67*,0,-0.51,0.3
O=C(NC1(C(F)(F)F)NC(=O)N(C2CCCC2)C1=O)C1CC1 (centres undefined),-0.02,4,-8,1,-0.22,1.1
CC(NC(=O)c1ccccc1O)c1ccccc1 (centres undefined),-0.35,58*,30,0.4,0.0041,0.7
COc1cccc(-n2cnc3cccc(N)c32)c1,-0.15,37,-125,0.6,1.4,2.3*
O=C(c1ccc(F)cc1)N1CCN(c2cc(N3CCCCC3)c(F)cc2[N+](=O)[O-])CC1,-0.25,95*,86*,0.1,-2,0.1
CC(C)=CCC(C)(C)C1OCCN1C(=O)c1ccccc1 (centres undefined),-0.47,71*,44,0.3,-0.93,0.6
CCCCNc1cc(=O)n(C)c(=O)[nH]1,.,5,6,0.9,0.17,0.9
COc1ccc2c(=O)c3c(=O)n(Cc4ccco4)c(-c4ccccc4)nc3oc2c1,-0.47,73*,73*,0.3,-0.25,0.3
O=C(CCN1CCN(c2ccccc2F)CC1)Nc1ccccc1F,0.83,54*,66*,0.5,0.0061,0.3
N#C/C(=C/c1ccco1)c1nc2ccccc2s1,-1.1,.,.,.,.,.
CC(C)CNC(=O)CSc1nnc(-c2ccccn2)n1Cc1ccccc1,-0.12,80*,72*,0.2,-0.12,0.3
CCCc1cc(=O)n2[nH]c(NCc3ccccc3Cl)nc2n1,-0.31,12,50,0.9,0.12,0.5
C/C(=N\NC(=O)COc1ccc([N+](=O)[O-])cc1)C(C)(C)C,1.6,23,8,0.8,0.51,0.9
COCCCNC(c1ccccc1)c1ccncc1 (centres undefined),-0.45,86*,65*,0.1,0.56,0.4
CC(=O)c1c(C)[nH]c(C(=O)OCC(=O)Nc2cc(C(F)(F)F)ccc2N2CCOCC2)c1C,0.96,35,58*,0.7,-3.5,0.4
CCS(=O)(=O)N1CCN(Cc2ccccc2OC)CC1,-0.06,89*,15,0.1,0.11,0.8
CC1CCN(C(=O)CSc2nc3ccccc3c(=O)n2Cc2ccc3c(c2)OCO3)CC1,-0.74,62*,67*,0.4,-4.9*,0.3
CC1=C(C(=O)OCc2ccccc2)C(c2ccc(C)o2)C2=C(CCCC2=O)N1 (centres undefined),-0.49,69*,70*,0.3,-3.3,0.3
COc1ccc(-c2nc3c(c(=O)[nH]c(=O)n3Cc3ccccc3)n2Cc2ccccc2)cc1,-3.1*,21,42,0.8,-6.4*,0.6
CC1=CC(C)=Nc2ccccc2N1,-0.61,14,12,0.9,1,0.9
CC1(C)CC(=O)C2=C(C1)N(c1ccccc1)C(N)=C(C#N)C2c1cccnc1 (centres undefined),1.3,24,50*,0.8,.,0.5
C=CCNC(=O)c1ccccc1NC(=O)c1ccccc1C,0.67,.,.,.,-0.76,.
O=C(CCCOc1ccc(Cl)cc1Cl)N1CCCc2ccccc21,0.31,32,36,0.7,-1.6,0.6
COC(=O)c1cn(CCOc2ccc(C)cc2)c2ccccc12,-1.2,69*,70*,0.3,.,0.3
O=C1c2ccccc2S(=O)(=O)N1CCOc1ccc(F)cc1,-1.2,99*,63*,0,-1.6,0.4
SMILES,PTK2B oligo ant,CYP2C19 inh,CYP2C9 inh,CYP2C19 act,Cav32 inh,CYP2C9 act
CN1c2ccccc2C(C)(C)C12CCCC(=O)N2 (centres undefined),0.11,6,-7,0.9,1,1.1
O=C(c1ccc(Cl)c(Cl)c1)N1CCC(=O)N(C(CO)Cc2ccccc2)CC1 (centres undefined),.,.,.,.,0.19,.
COc1cccc(OC)c1C(=O)NC(=S)N1CCN(c2ccc(C(F)(F)F)cc2[N+](=O)[O-])CC1,-0.08,36,42,0.6,-5.5*,0.6
Cc1cc(C)nc(N2CCC(C(=O)NCc3cccc(C(F)(F)F)c3)CC2)n1,0.05,-1,-58,1,-0.086,1.6
O=[N+]([O-])c1ccc(-c2cc(-c3ccncc3)nc3ccc4ccccc4c23)cc1,-0.08,4,26,1,-0.87,0.7
Cc1cc(C)n2c(SCC(=O)Nc3ncc(C(F)(F)F)cc3Cl)nnc2n1,1.5,26,63*,0.7,0.33,0.4
C=CCOC(=O)C1=C[C@@H](c2coc3ccccc3c2=O)C[C@@H](OCc2ccc(CO)cc2)O1,.,.,.,.,-0.62,.
Cc1cc(C(=O)N2CCN(Cc3ccc4c(c3)OCO4)CC2)on1,.,.,.,.,0.39,.
COc1cc(NC(=O)C2CCCN2C(=O)OCc2ccccc2)cc(OC)c1 (centres undefined),-0.78,32,14,0.7,-0.43,0.9
Cn1cccc1Cc1nnc(SCC(=O)NCc2ccco2)n1-c1ccc(F)cc1,-0.36,75*,8,0.2,0.21,0.9
COC1(OC)C=CC(=O)C=C1NC(=O)c1ccccc1OC(C)=O,.,.,.,.,0.74,.
C(=C\CSc1nnnn1-c1ccccc1)/CSc1nnnn1-c1ccccc1,-0.27,6,20,0.9,-2.5,0.8
COc1ccc(CCNC(=O)NC(C(F)(F)F)C(F)(F)F)cc1OC,0.21,23,4,0.8,0.024,1
COc1ccc(CN2C(=O)[C@H]3Cc4c([nH]c5ccccc45)C(C)(C)N3C2=O)cc1,.,.,.,.,-2.2,.
C[C@H]1CC[C@]2(O[C@@H](CCO)C[C@H](O)[C@H]2O)O1,.,.,.,.,0.0063,.
Cc1cc(C(F)(F)F)nc(SCC(=O)Nc2ccccc2)n1,-0.16,91*,-14,0.1,-0.025,1.1
O=C(COc1ccccc1Cl)Nc1ccc(Cl)cn1,-0.02,10,-3,0.9,-0.75,1
Cc1c(Cl)c(-c2n[nH]c(=S)n2Cc2ccco2)nn1C,-0.47,31,32,0.7,2.4,0.7
O=C(C1CCN(S(=O)(=O)c2ccc(F)cc2)CC1)N1CCOCC1,0.12,20,-8,0.8,0.29,1.1
CCN(CC)CCNC(=O)Cn1nc(-c2ccccc2)c2ccccc2c1=O,-0.06,0,1,1,0.16,1
CCN(c1ccc(C)c(C)c1)S(=O)(=O)c1c(C)[nH]c(=O)[nH]c1=O,-0.62,6,-25,0.9,0.87,1.3
CCN(CC)C(=O)CSc1nnc([C@H](CCSC)NC(=O)OC(C)(C)C)o1,-0.76,23,18,0.8,0.67,0.8
